Source: PubChem BioAssay
Values joined by “and” are separate entries in the source; they are usually repeats but may differ in a detail not shown here. Identical values can stand only once. Active and inactive are the calls of the source. Unless noted, how the calls were made is not given here.

Key:
[1] = P. berghei load reduction in hepatocytes – cell-based, HepG2, luciferase luminescence, HepG2 viability, primary screen (AID 624349; in the data active means parasite load remaining mostly below about 12%, no sharp cut-off; inactive means mostly above about 10%;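 further: 100% = mean of DMSO negative control wells on the same plate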); conditions: P. berghei liver stage in HepG2, luciferase luminescence, concentration not given here; parasite load remaining: stronger effect = lower value; viability: measured here: HepG2 viability without parasites
[2] = signal quenchers or enhancers, Cy5 substrate/SSB – biochemical, NIH Clinical Collection, E. coli SSB, artefact control for HCV NS3 helicase inhibitor project (AID 743268); conditions: Cy5-oligo bound E. coli SSB, fluorescence interference
[3] = system: Hepatitis C virus NS3 helicase; assay: blockers of NS3h binding to DNA – biochemical, fluorescence polarization, NIH Clinical Collection, primary screen (AID 743270); conditions: NS3 helicase binding to Cy5-dT15 DNA, stronger effect = higher value, concentration not given here
[4] = target: Single-stranded DNA-binding protein (Escherichia coli (strain K12)) (UniProt P0AGE0); assay: SSB-ssDNA binding inhibitors – biochemical, fluorescence polarization, NIH Clinical Collection, counter-screen for HCV NS3 helicase inhibitor project (AID 743271; in the data active means inhibition above about 28%); conditions: E. coli SSB-DNA binding, stronger effect = higher value, concentration not given here
[5] = compounds distorting NS3 helicase fluorescence signal – biochemical, NIH Clinical Collection, artefact control for HCV NS3 helicase inhibitor project (AID 743272); conditions: fluorescence interference counterscreen, HCV NS3 helicase assay; stronger effect = lower value;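 further: HCV NS3 helicase with a Cy5 labelled single stranded DNA probe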
[6] = system: Neuropilin-2 / VEGF-C interaction (human); assay: small molecules blocking Neuropilin-2/VEGF-C interaction – biochemical, microplate binding format, z-score (AID 743281); conditions: microplate NRP2/VEGF-C binding assay; stronger effect = lower value
[7] = Wnt pathway potentiators raising nuclear beta-catenin – imaging, WNT3A-conditioned medium, mouse C2C12, NPC library, primary screen (AID 1117326; in the data active means nuclear beta-catenin stimulation mostly above about 4.2%, no sharp cut-off; inactive means mostly below about 10%); conditions: stronger effect = higher value
[8] = stimulators of insulin release from INS-1E, primary screen, cell-based, 5 mM glucose, NPC library (AID 1117329;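 active means compound raises insulin release from rat beta cells at 5 mM glucose, no numeric limit stated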); conditions: rat INS-1E insulin secretion, at 10 µM, stronger effect = higher value
[9] = growth inhibition of GSK3B-pretreated HCT116 cells – cell-based, CellTiter-Glo, 0.2 to 20 µM (AID 1117336;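 active means compounds lowering colon cancer cell viability after pretreatment blocking the GSK3B kinase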); conditions: HCT116 viability after GSK3B inhibitor, at 20 µM, stronger effect = higher value
[10] = inhibition of endothelial tube formation, primary screen, imaging, VEGF stimulated, CD31 staining, tube area, NPC library (AID 1117340;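 active means compound that reduces growth-factor-driven endothelial tube area in a mixed cell culture, no cutoff stated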); conditions: VEGF-stimulated ADSC/ECFC co-culture, at 10 µM, stronger effect = higher value
[11] = GLP1 release stimulators, primary, NCI-H716, NPC library (AID 1117341;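 active means compound raises GLP1 secretion from the human gut endocrine cells, with no numeric limit stated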); conditions: NCI-H716 cells, at 10 µM, stronger effect = higher value
[12] = HCT116 colon cancer cell growth inhibition, primary screen, CellTiter-Glo luminescence, NPC library (AID 1117342;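 active means compounds that lower survival of HCT116 colon cancer cells in the luminescence readout, no numeric limit stated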); conditions: at 20 µM (top of the series)
[13] = reduced SW480 viability measured with CellTiter-Glo, NPC library, primary (AID 1117343;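 active means compounds that lower viability of the colon cancer cells in the luminescence readout, with no numeric limit stated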); conditions: CellTiter-Glo luminescence; at 20 µM (top of the series)
[14] = NPC library primary testing for decreased DLD-1 cell viability via CellTiter-Glo (AID 1117346;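 active means compounds that lower survival of DLD-1 colon cancer cells in the luminescence readout, no cutoff given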); conditions: DLD-1 viability, CellTiter-Glo luminescence; at 20 µM (top of the series)

| SMILES | parasite load remaining [1] | viability [1] | fluorescence ratio [2] | inhibition [3] | inhibition [4] | fluorescence ratio [5] | z-score [6] | nuclear beta-catenin stimulation ([7]; at 10 µM) | nuclear beta-catenin stimulation ([7]; stimulation, at 2 µM) [%] | insulin secretion stimulation [8] | viability decrease [9] | tube area decrease [10] | GLP1 secretion stimulation [11] | inhibition of viability [12] | viability decrease (inhibition) [13] | viability decrease (inhibition) [14] |
| --- | --- | --- | --- | --- | --- | --- | --- | --- | --- | --- | --- | --- | --- | --- | --- | --- |
| CCC1=C(C)CN(C(=O)NCCc2ccc(S(=O)(=O)NC(=O)NC3CCC(C)CC3)cc2)C1=O (centres undefined) | 156% (inactive) and 92.3% (inactive) and 45.4% (inactive) | 98.1% and 72.7% and 68.5% | 0.97 (inactive) | -1.09% (inactive) | 0.39% (inactive) | 0.96 (inactive) | 1.17 (inactive) | 1% (inactive) | -1.7 | 29.4% (active) | 34.1% (inactive) | -7.2% (inactive) | 2.3% (inactive) | 2.4% (inactive) | 17.1% (inactive) | 7.8% (inactive) |
| CC(=O)OCC(=O)NCCCOc1cccc(CN2CCCCC2)c1 | 165% (inactive) and 103% (inactive) and 34.4% (inactive) | 104% and 78.4% and 85% | 1.04 (inactive) | -0.4% (inactive) | -0.1% (inactive) | 1.02 (inactive) | -0.306 (inactive) | 1.8% (inactive) | 0.4 | -0.7% (inactive) | -69.8% (inactive) | 10.4% (inactive) | -0.3% (inactive) | -15.6% (inactive) | 22.9% (inactive) | -31.7% (inactive) |
| CC(Oc1c(Cl)cccc1Cl)C1=NCCN1 (centres undefined) | 53.2% (inactive) and 28% (inactive) | 69% and 138% | 0.98 (inactive) | -8.08% (inactive) | -3.54% (inactive) | 0.95 (inactive) | 0.439 (inactive) | -2.3% (inactive) | 0.3 | 2.3% (inactive) | -16.2% (inactive) | -28.5% (inactive) | -2.9% (inactive) | 31.3% (inactive) | 12.5% (inactive) | 61.6% (active) |
| Nc1ccc(O)c(C(=O)O)c1 | 86.6% (inactive) and 106% (inactive) and 16.7% (inactive) | 71.9% and 101% and 72% | 0.94 (inactive) | 3.56% (inactive) | 2.21% (inactive) | 0.94 (inactive) | -0.236 (inactive) | 2% (inactive) | 0.6 | -1.5% (inactive) | 2.55% (inactive) | -5.5% (inactive) | -4.4% (inactive) | 6.8% (inactive) | 22.9% (inactive) | 20.4% (inactive) |
| Cc1ccsc1C(=CCCN1CCC[C@@H](C(=O)O)C1)c1sccc1C | 111% (inactive) | 71.9% | 0.99 (inactive) | -2.77% (inactive) | 3.75% (inactive) | 0.96 (inactive) | 1.77 (inactive) | 1.8% (inactive) | 0.9 | 0.1% (inactive) | -15.1% (inactive) | -6.2% (inactive) | 2.2% (inactive) | 25% (inactive) | -16.3% (inactive) | 2.5% (inactive) |
| O=C1c2cccc3c2[C@H](CCC3)CN1[C@@H]1CN2CCC1CC2 | 80.1% (inactive) | 69.6% | 0.94 (inactive) | -1.09% (inactive) | 9.84% (inactive) | 0.96 (inactive) | -0.136 (inactive) | 0.4% (inactive) | 1.5 | 2.7% (inactive) | 19.7% (inactive) | -6.9% (inactive) | -4.5% (inactive) | 42% (inactive) | 31% (inactive) | 29.6% (inactive) |
| O=C(c1ccc(F)cc1)C1CCN(CCn2c(=S)[nH]c3ccccc3c2=O)CC1 | 28.9% (inactive) | 66.9% | 1.05 (inactive) | 10.7% (inactive) | 26.1% (inactive) | 1.06 (inactive) | 0.126 (inactive) | 2.2% (inactive) | -0.2 | -1.4% (inactive) | 63.4% (active) | -7.4% (inactive) | 3.7% (inactive) | 69.7% (active) | 69.7% (active) | 59.8% (active) |
| CC(C)(C#N)c1cc(Cn2cncn2)cc(C(C)(C)C#N)c1 | 73.5% (inactive) and 47.4% (inactive) | 67.1% and 158% | 0.93 (inactive) | -0.22% (inactive) | 1.18% (inactive) | 0.92 (inactive) | 1.38 (inactive) | 0.3% (inactive) | 1.7 | 2.3% (inactive) | -0.4% (inactive) | -11.4% (inactive) | 2.1% (inactive) | -5.9% (inactive) | 45.5% (inactive) | 0.55% (inactive) |
| Cc1ccnc2c1NC(=O)c1cccnc1N2C1CC1 | 79.8% (inactive) | 69.1% | 1.05 (inactive) | 1.98% (inactive) | -5.49% (inactive) | 1 (inactive) | -1.18 (inactive) | 0% (inactive) | 1.8 | -1.6% (inactive) | -14.3% (inactive) | -6.9% (inactive) | -2% (inactive) | 6.5% (inactive) | -13.1% (inactive) | 13.6% (inactive) |
